Structures can show the parent of a compound that is named as a salt.

The subject of the test is Saccharomyces cerevisiae BY4741 SeMeCo community. Briefly: z-score of subpopulation abundance vs DMSO median, subpopulation auxotrophic for HL; higher = larger share of this subpopulation than in DMSO controls. The following applies: 10 µM; 24 h; SM minimal medium; subpopulation (auxotrophy): HL. The protocol: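 Fluorescent four-plasmid SeMeCo (self-establishing metabolically cooperating S. cerevisiae BY4741 community; plasmids pH-mRuby2, pL-mWasabi, pU-eCFP, pM-TagRFP657) was grown 24 h in minimal SM medium with each Selleck FDA-approved drug at 10 µM in 384-well plates. Cells were fixed and imaged by high-content confocal microscopy. For each auxotrophic subpopulation (and the prototroph), a z-score gives the deviation from the DMSO vehicle-control population median.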
Turning to `CN(C)[C@@H]1C(=O)C(C(N)=O)=C(O)[C@@]2(O)C(=O)C3=C(O)c4c(O)ccc(Cl)c4[C@@H](O)[C@H]3C[C@@H]12` [Demeclocycline HCl], the “z-score of subpopulation abundance” value worked out at 0.01.

As for `COc1cccc(CCc2ccccc2OCC(CN(C)C)OC(=O)CCC(=O)O)c1` (stereo not given) [Sarpogrelate hydrochloride], the “z-score of subpopulation abundance” value is -0.5.

With `CC(C)(C)CC(C)(C)c1ccc(OCCOCC[N+](C)(C)Cc2ccccc2)cc1` [Benzethonium Chloride], the “z-score of subpopulation abundance” value is -0.38.

Regarding `CCCCCCCCOc1ccccc1C(=O)Nc1ccc(C(=O)OCC[N+](C)(CC)CC)cc1` [Otilonium Bromide], the “z-score of subpopulation abundance” value was 1.68.

Regarding `O=C(O)c1cn(C2CC2)c2cc(N3CCNCC3)c(F)cc2c1=O` [Ciprofloxacin hydrochloride hydrate], the “z-score of subpopulation abundance” value is -0.26.

For `COc1ccc2cc3[n+](cc2c1OC)CCc1cc2c(cc1-3)OCO2` [Berberine chloride], the “z-score of subpopulation abundance” value is 0.31.

Regarding `CN(C)C(=O)COC(=O)Cc1ccc(OC(=O)c2ccc(NC(=N)N)cc2)cc1` [Camostat Mesilate], the “z-score of subpopulation abundance” value was -0.35.

Regarding `Cc1c(OCC(F)(F)F)ccnc1C[S+]([O-])c1nc2ccccc2[nH]1` (stereo not given) [Lansoprazole], the “z-score of subpopulation abundance” value stood at 2.01.

For `CCN1CCN(C(=O)N[C@@H](C(=O)N[C@@H]2C(=O)N3C(C(=O)O)=C(CSc4nnnn4C)CS[C@H]23)c2ccc(O)cc2)C(=O)C1=O` [Cefoperazone], the “z-score of subpopulation abundance” value amounted to 0.07.

Consider `O=C(O)CCC(=O)c1ccc(-c2ccccc2)cc1` [Fenbufen], for which the “z-score of subpopulation abundance” value turned out to be 0.57.

Turning to `CC(=O)OCC(CCn1cnc2cnc(N)nc21)COC(C)=O` [Famciclovir], the “z-score of subpopulation abundance” value is 0.32.

Regarding `CNCC[C@H](Oc1cccc2ccccc12)c1cccs1` [Duloxetine], the “z-score of subpopulation abundance” value is -1.33.

As for `O=C1c2cccc3c2[C@H](CCC3)CN1[C@@H]1CN2CCC1CC2` [Palonosetron], the “z-score of subpopulation abundance” value is -0.45.

On to `O=C(C1CCCCC1)N1CC(=O)N2CCc3ccccc3C2C1` (stereo not given) [Praziquantel], for which the “z-score of subpopulation abundance” value was -0.41.

For the molecule `O=C(Nc1cccc(C2=NCCN2)c1)Nc1cccc(C2=NCCN2)c1` [Imidocarb dipropionate], the “z-score of subpopulation abundance” value is -0.57.

For the molecule `CC(C)[C@H](N)C(=O)OCCOCn1cnc2c(=O)nc(N)[nH]c21` [Valaciclovir HCl], the “z-score of subpopulation abundance” value is -0.27.

For `CCOC(=O)C1=C(C)NC(C)=C(C(=O)OC)C1c1cccc([N+](=O)[O-])c1` (stereo not given) [Nitrendipine], the “z-score of subpopulation abundance” value was -0.8.

For `CCN1CCC[C@H]1CNC(=O)c1cc(S(N)(=O)=O)ccc1OC` [Levosulpiride], the “z-score of subpopulation abundance” value was -0.21.

`O=C(O)c1cc(-c2ccc(F)cc2F)ccc1O` [Diflunisal]: the “z-score of subpopulation abundance” value was -0.87.

Turning to `CN(C)CC(c1ccc(O)cc1)C1(O)CCCCC1` (stereo not given) [Desvenlafaxine], the “z-score of subpopulation abundance” value was -0.75.

`CC/C(=C(\c1ccccc1)c1ccc(OCCN(C)C)cc1)c1ccccc1` [Tamoxifen Citrate]: the “z-score of subpopulation abundance” value is 0.64.

Consider `C[C@@H](CN1CC(=O)NC(=O)C1)N1CC(=O)NC(=O)C1` [Dexrazoxane HCl (ICRF-187, ADR-529)], for which the “z-score of subpopulation abundance” value was -1.52.

Take `CC1(C)S[C@@H]2[C@H](NC(=O)[C@H](N)c3ccccc3)C(=O)N2[C@H]1C(=O)O` [Ampicillin Trihydrate]: the “z-score of subpopulation abundance” value was -0.3.

As for `Oc1ccc(Cl)c2cccnc12` [Cloxiquine], the “z-score of subpopulation abundance” value stood at 17.4.

`CCC(C)n1ncn(-c2ccc(N3CCN(c4ccc(OCC5COC(Cn6cncn6)(c6ccc(Cl)cc6Cl)O5)cc4)CC3)cc2)c1=O` (stereo not given) [Itraconazole]: the “z-score of subpopulation abundance” value amounted to 17.3.

For `O=c1[nH]cc(F)c(=O)[nH]1` [Fluorouracil (5-Fluoracil, 5-FU)], the “z-score of subpopulation abundance” value came to 6.71.

Consider `CCC1(C)CC(=O)NC1=O` (stereo not given) [Ethosuximide], for which the “z-score of subpopulation abundance” value amounted to 0.36.

Consider `CO[C@@H]1[C@@H](O[C@@H]2O[C@H](C)[C@@H](O[C@H]3C[C@@](C)(O)[C@@H](O)[C@H](C)O3)[C@H](N(C)C)[C@H]2O)[C@@H](CC=O)C[C@@H](C)[C@@H](O[C@H]2CC[C@H](N(C)C)[C@@H](C)O2)/C=C/C=C/C[C@@H](C)OC(=O)C[C@H]1OC(C)=O` [Acetylspiramycin (ASPM)], for which the “z-score of subpopulation abundance” value was 1.77.

`CCN1CCN(C(=O)N[C@@H](C(=O)N[C@@H]2C(=O)N3[C@@H]2SC(C)(C)[C@@H]3C(=O)O)c2ccccc2)C(=O)C1=O` [Piperacillin Sodium]: the “z-score of subpopulation abundance” value came out at 0.54.

Turning to `CCCCC(F)(F)[C@@]1(O)CC[C@H]2[C@@H](CC(=O)[C@@H]2CCCCCCC(=O)O)O1` [Lubiprostone], the “z-score of subpopulation abundance” value was -0.29.

For `CC(=O)OC(C)C[N+](C)(C)C` (stereo not given) [Methacholine chloride], the “z-score of subpopulation abundance” value came to 0.45.

Regarding `N#CC(c1ccc(Cl)cc1)c1c(Cl)cc(-n2ncc(=O)[nH]c2=O)cc1Cl` (stereo not given) [Diclazuril], the “z-score of subpopulation abundance” value is -0.28.

For `Cn1c(=O)c2c(ncn2CC(O)CO)n(C)c1=O` (stereo not given) [Dyphylline], the “z-score of subpopulation abundance” value is -0.71.

As for `COc1ccnc(C[S+]([O-])c2nc3cc(OC(F)F)ccc3[nH]2)c1OC` (stereo not given) [Pantoprazole], the “z-score of subpopulation abundance” value turned out to be 0.9.

Turning to `COc1ccc2c3c1O[C@H]1C[C@@H](O)C=C[C@@]31CCN(C)C2` [Galanthamine], the “z-score of subpopulation abundance” value was 0.83.

`O=C1CN(/N=C/c2ccc(-c3ccc([N+](=O)[O-])cc3)o2)C(=O)N1` [Dantrolene sodium hemiheptahydrate]: the “z-score of subpopulation abundance” value is 1.61.

Consider `N=C(N)NS(=O)(=O)c1ccc(N)cc1` [Sulfaguanidine], for which the “z-score of subpopulation abundance” value is -0.4.

For the molecule `Clc1ccc(C(Cn2ccnc2)OCc2ccc(Sc3ccccc3)cc2)c(Cl)c1` (stereo not given) [Fenticonazole Nitrate], the “z-score of subpopulation abundance” value came out at 62.4.

For the molecule `c1ccc(-c2ccc(C(c3ccccc3)n3ccnc3)cc2)cc1` (stereo not given) [Bifonazole], the “z-score of subpopulation abundance” value was 1.27.

On to `O=C(O)c1cn(-c2ccc(F)cc2)c2cc(N3CCNCC3)c(F)cc2c1=O` [Sarafloxacin HCl], for which the “z-score of subpopulation abundance” value is -0.42.

Values taken from the supplement of paper PMC8975748.
